Assay [1] is described as follows: qHTS assay to identify small molecule antagonists of the androgen receptor (AR) signaling pathway using the MDA cell line in the presence of 0.5 nM R1881 - cell viability counter screen (AID 1259242). Further: nearly all actives have a fitted effect of over 45% in size. Further: potency means the concentration at half of the fitted maximal effect. The method in brief:
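MDA-kb2 cells (MMTV-luciferase, AR/GR responsive) were treated with compounds plus 0.5 nM R1881 (final) for 16 hr at 37C, 0% CO2. Viability was then read in the same wells as live-cell protease fluorescence (CellTiter-Fluor, 30 min).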

Assay [2] deals with Androgen receptor (Homo sapiens) (UniProt P10275). The experiment in a line: qHTS assay to identify small molecule antagonists of the androgen receptor (AR) signaling pathway using the MDA cell line in the presence of 0.5 nM R1881 (AID 1259243). Further: nearly all actives have a fitted effect of over 50% in size. Further: potency means the concentration at half of the fitted maximal effect. The method, boiled down: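 MDA-kb2 cells (MMTV-luciferase, responsive to AR and GR) at 3,000/well, rested 5 h at 37C, 0% CO2, then given compounds plus 0.5 nM R1881 (final) for 16 hr. Luciferase read with ONE-Glo after 30 min at room temperature.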
Sequence of Androgen receptor (Homo sapiens) (P10275 whole entry, looked up): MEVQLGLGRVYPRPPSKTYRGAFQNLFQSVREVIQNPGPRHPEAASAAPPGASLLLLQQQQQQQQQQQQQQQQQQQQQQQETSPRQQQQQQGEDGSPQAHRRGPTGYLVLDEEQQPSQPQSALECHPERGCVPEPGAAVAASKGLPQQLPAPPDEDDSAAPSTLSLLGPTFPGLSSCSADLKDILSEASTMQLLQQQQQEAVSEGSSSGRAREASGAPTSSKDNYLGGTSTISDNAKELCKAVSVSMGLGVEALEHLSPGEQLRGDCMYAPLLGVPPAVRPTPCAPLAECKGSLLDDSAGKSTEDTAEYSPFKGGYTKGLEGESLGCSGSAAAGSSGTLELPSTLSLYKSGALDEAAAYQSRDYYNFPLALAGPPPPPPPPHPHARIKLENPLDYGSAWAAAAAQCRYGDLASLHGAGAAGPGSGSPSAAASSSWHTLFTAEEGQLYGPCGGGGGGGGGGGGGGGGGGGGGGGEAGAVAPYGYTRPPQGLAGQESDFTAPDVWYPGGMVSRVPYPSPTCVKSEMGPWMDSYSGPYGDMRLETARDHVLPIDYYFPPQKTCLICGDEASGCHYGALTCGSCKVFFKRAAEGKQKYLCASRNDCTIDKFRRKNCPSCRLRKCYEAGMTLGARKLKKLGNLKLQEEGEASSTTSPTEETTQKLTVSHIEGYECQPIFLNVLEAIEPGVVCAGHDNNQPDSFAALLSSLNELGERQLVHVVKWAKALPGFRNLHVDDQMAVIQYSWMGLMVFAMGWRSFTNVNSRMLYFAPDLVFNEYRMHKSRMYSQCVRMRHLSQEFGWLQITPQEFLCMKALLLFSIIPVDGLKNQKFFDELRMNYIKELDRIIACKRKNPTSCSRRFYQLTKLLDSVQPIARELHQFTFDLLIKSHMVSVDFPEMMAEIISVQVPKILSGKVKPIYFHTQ

A short description of assay [3]: qHTS assay to identify small molecule HDAC inhibitors (AID 1259364). Further: nearly all actives have a fitted effect of over 45% in size. Further: potency means the concentration at half of the fitted maximal effect. The method in brief:
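Wild-type HCT-116 cells, plated overnight at 37 C, exposed to compounds 2 hr at 37 C; luminogenic HDAC-Glo substrate then added 30 min at room temperature. Luminescence reports relative endogenous class I/II HDAC activity.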

Assay [4] can be described thus: qHTS assay to identify small molecule HDAC inhibitors - cell viability counter screen (AID 1259365). Further: series mostly up to about 92 µM; nearly all actives have a fitted effect of over 50% in size. The method, boiled down:
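After overnight seeding at 1,500 cells per well, wild-type HCT-116 cultures took up compounds in DMSO for 2hr at 37 C. Viable cell content came from luminescence with CellTiter-Glo.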

Assay [5] is described as follows: qHTS assay to identify small molecule agonists of the sonic hedgehog signaling (Shh) pathway - cell viability counter screen (AID 1259366). Further: nearly all actives have a fitted effect of over 50% in size. Further: potency means the concentration at half of the fitted maximal effect. The method, boiled down:
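Same-well cytotoxicity read. Gli1-Luc reporter 3T3 cells; compounds 24hr, 37C/5% CO2; CellTiter-Fluor fluorescence.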

Assay [6] is described as follows: qHTS assay to identify small molecule antagonists of the sonic hedgehog signaling (Shh) pathway - cell viability counter screen (AID 1259367). Further: nearly all actives have a fitted effect of over 55% in size. The method in brief: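 NIH/3T3-derived Gli1-Luc reporter cells, 2,000/well, plated 4 hr before compound addition, then stimulated with conditioned medium for 24 hr at 37C. Viability measured in the same wells by CellTiter-Fluor fluorescence, reagent added at 23 hr for 1 hr.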

Assay [7] is described as follows: qHTS assay to identify small molecule agonists of the sonic hedgehog signaling (Shh) pathway (AID 1259368; calls by dose curve; further: nearly all actives have a fitted effect of over 15% in size; further: potency means the concentration at half of the fitted maximal effect). The method in brief: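 NIH/3T3-derived 3T3Gli1-Luc cells with stably integrated Gli1-driven firefly luciferase, 2,000 cells/well, compounds added after 4 hr. Incubated 24 hr at 37C, 5% CO2; luminescence read after 30 min with luciferase reagent at room temperature.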

Assay [8] can be described thus: qHTS assay to identify small molecule antagonists of the sonic hedgehog signaling (Shh) pathway (AID 1259369; calls by dose curve; further: nearly all actives have a fitted effect of over 45% in size; further: potency means the concentration at half of the fitted maximal effect). The method in brief: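 NIH/3T3-derived Gli1-Luc reporter cells plated 4 h, dosed with compound, then stimulated with conditioned medium for 24 h at 37 C. Firefly luciferase luminescence read after 30 min with detection reagent at room temperature.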
A short description of assay [9]: qHTS assay to identify small molecule agonists of the androgen receptor (AR) signaling pathway in the presence of an antagonist - cell viability counter screen (AID 1259379). Further: nearly all actives have a fitted effect of over 25% in size. Further: potency means the concentration at half of the fitted maximal effect. The method in brief:
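MDA-kb2 cells (MMTV-luciferase, AR/GR), 3,000/well, 5 h attachment, then 3.0 µM nilutamide (final) and compounds at 15 concentrations. Viability by CellTiter-Fluor fluorescence after 16 h at 37 °C, 0% CO2, in the reporter wells.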

The nature of assay [10]: qHTS assay to identify small molecule agonists of the estrogen receptor beta (ER-beta) signaling pathway - cell viability counter screen (AID 1259380). Further: nearly all actives have a fitted effect of over 30% in size. Further: potency means the concentration at half of the fitted maximal effect. The method, boiled down: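 ER-beta-UAS-bla HEK293T cells in medium with 2% charcoal-stripped FBS, pre-incubated 6 hr, then treated 16 hr at 37C. Cytotoxicity read in the same wells by CellTiter-Glo luminescence after 30 min at room temperature.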

In assay [11] the target is Androgen receptor (Homo sapiens) (UniProt P10275). The experiment in a line: qHTS assay to identify small molecule agonists of the androgen receptor (AR) signaling pathway in the presence of an antagonist (AID 1259381; calls by dose curve; further: nearly all actives have a fitted effect of over 15% in size; further: potency means the concentration at half of the fitted maximal effect). The method, boiled down: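 MDA-kb2 cells carrying MMTV-luciferase (AR/GR responsive), 3,000 cells/well, co-treated with 3.0 uM nilutamide final. Compounds at 15 concentrations, 16 hr at 37C without CO2. Luciferase luminescence read after 30 min with ONE-Glo.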

A short description of assay [12]: qHTS assay to identify small molecule antagonists of the estrogen receptor beta (ER-beta) signaling pathway - cell viability counter screen (AID 1259382). Further: nearly all actives have a fitted effect of over 55% in size. Further: potency means the concentration at half of the fitted maximal effect. The method in brief:
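ER-beta-UAS-bla HEK293T cells in 2% charcoal-stripped FBS medium, treated with compound plus 1 nM 17-beta-estradiol for 16 h at 37C. Viability read by CellTiter-Glo luminescence after 30 min at room temperature in the same wells.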

Assay [13] can be described thus: qHTS assay to identify small molecule agonists or antagonists of the thyroid stimulating hormone receptor (TSHR) signaling pathway - wild type cell line counter screen (AID 1259384; calls by dose curve). The method, boiled down: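 Wild-type Hek293 cells, 800/well, 18 h at 37C, then compound with Ro20-1724 for 30 min RT. cAMP by HTRF (cAMP-d2/anti-cAMP cryptate), 1 h RT, fluorescence read. 15 concentrations, triplicates.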

Assay [14] concerns the target Thyrotropin receptor (Homo sapiens) (UniProt P16473). The experiment in a line: qHTS assay to identify small molecule antagonists of the thyroid stimulating hormone receptor (TSHR) signaling pathway (AID 1259385; calls by dose curve; further: nearly all actives have a fitted effect of over 20% in size). The method in brief:
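TSHR-HEK293 cells (800/well) plated 18 h, then compounds with Ro20-1724 and TSH at 1.5 ng/mL final, 30 min at room temperature. cAMP quantified by HTRF (cAMP-d2/anti-cAMP-cryptate, 1 h); 15 concentrations in triplicate.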

The nature of assay [15]: qHTS assay to identify small molecule agonists of the estrogen receptor alpha (ER-alpha) signaling pathway in the presence of an antagonist - cell viability counter screen (AID 1259386).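 Further: cells exposed to compounds for 22 h at 37 °C before the viability read; nearly all actives have a fitted effect of over 30% in size.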 Further: potency means the concentration at half of the fitted maximal effect. The method, boiled down: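 Cell viability in VM7Luc4E2 cells (endogenous full-length ER-alpha) measured by CellTiter-Fluor fluorescence in the same wells as the luciferase screen. Cells pre-cultured 5 days in charcoal-stripped serum, then treated 22 h with compounds at 15 concentrations plus 10.0nM ICI-182,780.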

Assay [16] deals with Estrogen receptor (Homo sapiens) (UniProt P03372). The experiment in a line: qHTS assay to identify small molecule antagonists of the estrogen receptor alpha (ER-alpha) signaling pathway using the BG1 cell line in the presence of 0.1 nM 17-beta-estradiol (AID 1259244). Further: nearly all actives have a fitted effect of over 50% in size. Further: potency means the concentration at half of the fitted maximal effect. The method in brief:
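VM7Luc4E2 cells (endogenous full-length ER-alpha, 4×ERE-luciferase), kept 5 days in phenol red-free, charcoal-stripped FBS medium; 4,000 cells/well. Compounds added with 0.1 nM (final) 17beta-estradiol, 22 hr at 37C; luminescence read with ONE-Glo after 30 min.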

The target of assay [17] is Estrogen receptor beta (Homo sapiens) (UniProt Q92731). The experiment in a line: qHTS assay to identify small molecule agonists of the estrogen receptor beta (ER-beta) signaling pathway (AID 1259377; active means well fitted activation curve with a large enough effect in the signal ratio in the repeat runs, not every such curve was filed as active; the % refers to the signal ratio). The method in brief:
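Read-out: beta-lactamase FRET fluorescence. Cell line: ER-beta-UAS-bla HEK293T in 2% charcoal-stripped FBS. Exposure: 16 hr at 37C. Substrate step: 2 h at room temperature.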

The target is the same in assay [18]. The experiment in a line: qHTS assay to identify small molecule antagonists of the estrogen receptor beta (ER-beta) signaling pathway (AID 1259378; active means well fitted inhibition curve with a large enough effect in the signal ratio in the repeat runs, not every such curve was filed as active; the % refers to the signal ratio; further: potency means the concentration at half of the fitted maximal effect). The method, boiled down: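 ER-beta-UAS-bla HEK293T cells in 2% charcoal-stripped FBS medium treated with compound plus 1nM final 17-beta-estradiol for 16 hr at 37C. Beta-lactamase reporter read by FRET substrate fluorescence after 2 hours at room temperature.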

Assay [19] concerns the target Estrogen receptor (Homo sapiens) (UniProt P03372). The experiment in a line: qHTS assay to identify small molecule agonists of the estrogen receptor alpha (ER-alpha) signaling pathway in the presence of an antagonist (AID 1259383; calls by dose curve; further: top concentration of the series differs between compounds; nearly all actives have a fitted effect of over 15% in size). The method in brief: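 VM7Luc4E2 cells express endogenous full-length ER-alpha with an ERE-luciferase reporter and were hormone-deprived for 5 days. Compounds at 15 concentrations were added with 10.0nM ICI-182,780 for 22hr at 37C. Luminescence was read with ONE-Glo.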

A short description of assay [20]: qHTS assay to identify small molecule phospholipidosis (PLD) inducers (AID 1259344; active means well fitted curve in the direction sought with a large enough effect; an effect the other way counts as inactive or inconclusive). The method in brief: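 HepG2 cells, 900/well, treated with compound plus LipidTOX Red for 24 h at 37 C; amiodarone positive and DMSO negative controls. Fixed with paraformaldehyde/Hoechst, then high-content imaging scored LipidTOX pit count and integrated intensity per well and per cell.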

Each structure is given as a SMILES string. Values joined by “and” are separate entries in the source; they are usually repeats but may differ in a detail not shown here. Equal entries are not always repeated. Values without a mark were called inactive. Records with an inconclusive call do not appear. Active and inactive are the calls of the source. Unless noted, the call rests on the fitted dose curve; in most records, active means well fitted curve in the direction sought with a large enough effect in the repeat runs; inconclusive means weak or mixed curves; inactive means no such curve, though single readings can be large; an effect the other way counts as inactive or inconclusive.

Sequence of Thyrotropin receptor (Homo sapiens) (P16473 whole entry, looked up): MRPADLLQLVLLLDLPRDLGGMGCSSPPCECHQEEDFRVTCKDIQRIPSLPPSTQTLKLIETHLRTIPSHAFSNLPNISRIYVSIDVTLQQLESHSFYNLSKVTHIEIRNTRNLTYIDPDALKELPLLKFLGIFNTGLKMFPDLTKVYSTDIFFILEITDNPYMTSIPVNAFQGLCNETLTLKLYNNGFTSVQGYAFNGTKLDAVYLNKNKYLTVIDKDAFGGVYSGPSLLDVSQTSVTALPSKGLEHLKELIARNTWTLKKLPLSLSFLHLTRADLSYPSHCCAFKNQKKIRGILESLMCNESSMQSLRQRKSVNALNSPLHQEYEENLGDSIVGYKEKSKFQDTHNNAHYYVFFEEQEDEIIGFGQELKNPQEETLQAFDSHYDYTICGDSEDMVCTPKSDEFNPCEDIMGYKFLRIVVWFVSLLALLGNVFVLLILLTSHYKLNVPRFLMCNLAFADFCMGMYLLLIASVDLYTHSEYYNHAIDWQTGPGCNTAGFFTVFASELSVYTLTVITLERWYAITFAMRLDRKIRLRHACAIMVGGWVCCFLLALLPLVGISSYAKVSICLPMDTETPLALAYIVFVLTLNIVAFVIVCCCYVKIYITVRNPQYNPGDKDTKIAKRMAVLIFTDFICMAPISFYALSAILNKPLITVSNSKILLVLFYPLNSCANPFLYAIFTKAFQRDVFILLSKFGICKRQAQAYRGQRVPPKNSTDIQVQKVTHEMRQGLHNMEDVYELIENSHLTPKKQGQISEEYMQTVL
Sequence of Estrogen receptor beta (Homo sapiens) (Q92731 whole entry, looked up): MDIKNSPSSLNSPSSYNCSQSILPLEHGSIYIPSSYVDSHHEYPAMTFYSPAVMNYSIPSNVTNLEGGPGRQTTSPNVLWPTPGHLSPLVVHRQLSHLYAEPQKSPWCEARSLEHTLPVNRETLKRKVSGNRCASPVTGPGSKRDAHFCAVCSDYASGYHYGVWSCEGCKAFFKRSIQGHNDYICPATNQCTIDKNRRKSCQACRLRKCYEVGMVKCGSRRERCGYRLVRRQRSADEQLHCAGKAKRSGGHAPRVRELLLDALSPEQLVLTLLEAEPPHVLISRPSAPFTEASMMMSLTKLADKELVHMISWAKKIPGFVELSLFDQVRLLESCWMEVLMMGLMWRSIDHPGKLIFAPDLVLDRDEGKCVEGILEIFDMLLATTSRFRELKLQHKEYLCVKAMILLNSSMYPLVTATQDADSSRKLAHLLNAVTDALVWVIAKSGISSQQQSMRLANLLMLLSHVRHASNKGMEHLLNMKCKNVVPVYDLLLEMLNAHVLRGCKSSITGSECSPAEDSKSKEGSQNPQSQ
Sequence of Estrogen receptor (Homo sapiens) (P03372 whole entry, looked up): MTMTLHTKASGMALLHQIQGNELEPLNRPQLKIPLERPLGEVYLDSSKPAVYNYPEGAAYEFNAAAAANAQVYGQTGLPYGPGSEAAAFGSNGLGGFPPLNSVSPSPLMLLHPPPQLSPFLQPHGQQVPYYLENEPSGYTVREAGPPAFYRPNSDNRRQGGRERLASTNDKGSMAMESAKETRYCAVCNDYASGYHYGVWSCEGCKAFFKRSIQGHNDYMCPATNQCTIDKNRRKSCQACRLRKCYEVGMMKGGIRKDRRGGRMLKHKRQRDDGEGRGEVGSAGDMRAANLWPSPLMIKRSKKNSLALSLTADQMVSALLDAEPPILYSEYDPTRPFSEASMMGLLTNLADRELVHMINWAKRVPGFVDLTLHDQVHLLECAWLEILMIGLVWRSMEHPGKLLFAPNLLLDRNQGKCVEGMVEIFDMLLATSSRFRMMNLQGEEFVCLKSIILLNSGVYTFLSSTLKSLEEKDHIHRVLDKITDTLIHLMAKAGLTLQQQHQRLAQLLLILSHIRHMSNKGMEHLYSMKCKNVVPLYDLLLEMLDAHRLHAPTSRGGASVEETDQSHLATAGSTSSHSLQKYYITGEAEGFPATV

Regarding `CCC1CCCCC1`, the Potency entry in assay [1], in [2], in assay [3], in assay [4], in [5] and in assay [6] was “inactive” throughout. For the same compound, the Potency result in assay [7], in assay [8], in assay [9], in assay [10], in assay [11] and in [12] was “inactive” in each case. Moreover, the Potency result in assay [14] and in assay [15] was “inactive” throughout. Further, the outcome in [13] was inactive.
On to `CCN=c1cc2oc3cc(NCC)c(C)cc3c(-c3ccccc3C(=O)OCC)c-2cc1C`, for which the Potency is 965 nM (active) and 864 nM (active) in [1]; 122 nM (active) and 217 nM (active) in assay [2]; 86 nM (active) and 306 nM (active) in assay [16]; 1.08 µM (active) and 545 nM (active) in assay [8]; 0.272 µM (active) in assay [18]; 272 nM (active) and 306 nM (active) in [9]. In addition, the Potency in [10] was 54.3 µM (active) and 24.3 µM (active); in assay [12], 54.3 µM (active) and 34.4 µM (active); in assay [15], 9.65 µM (active) and 9.69 µM (active). For the same compound, the Potency entry in [3], in [6], in assay [7], in [17] and in assay [19] was “inactive” throughout.
Consider `Clc1cc(Cl)c(-c2c(Cl)c(Cl)cc(Cl)c2Cl)cc1Cl`, for which the Potency entry in assay [1], in assay [2], in [3], in assay [4], in assay [5] and in [6] was “inactive” in each case. Further, the Potency result in [7], in assay [8], in assay [18], in assay [9], in [10] and in [12] was “inactive” in each case. Besides, the Potency entry in assay [14] and in assay [15] was “inactive” in each case. In assay [13], the call was inactive.
In the case of `COc1cc(C(=O)NS(=O)(=O)c2ccccc2C)ccc1Cc1cn(C)c2ccc(NC(=O)OC3CCCC3)cc12`, the Potency entry in assay [1], in assay [16], in assay [20], in assay [3], in assay [4] and in assay [5] was “inactive” in each case. Further, the Potency result in [6], in [7], in assay [8], in assay [17], in assay [9] and in [19] was “inactive” in each case. Besides, the Potency entry in [14] and in [15] was “inactive” in each case. Moreover, the Potency in assay [18] and in assay [10] was 13.3 µM (active) in each case. Also, the compound was called inactive in assay [13].
Consider `O=C(NO)c1ccccc1`, for which the Potency entry in [1], in assay [2], in assay [20], in assay [4], in assay [7] and in assay [9] was “inactive” in each case. The Potency result in [11] is “inactive”. The Potency is 26 µM (active) in [5] and 29.2 µM (active) in assay [8]. In addition, the compound was classed as inactive in assay [13].
As for `O=C(Oc1ccccc1)c1cccc(C(=O)Oc2ccccc2)c1`, the Potency result in [1], in assay [2], in assay [4], in assay [5], in assay [6] and in assay [8] was “inactive” each time. The Potency result in assay [9], in assay [14] and in assay [15] was “inactive” in each case. Also, the Potency in assay [3] is 0.0885 µM (active); in [7] it was 2.29 µM (active); in assay [11], 0.644 µM (active). In [13], the outcome was inactive.
For `CCOC(=O)CC(C)O` (centres undefined), the Potency entry in assay [1], in assay [2], in assay [3], in assay [4], in assay [5] and in assay [6] was “inactive” each time. Moreover, the Potency result in assay [7], in assay [8], in [17], in [9], in [10] and in assay [12] was “inactive” throughout. The Potency entry in assay [14] and in assay [15] was “inactive” throughout. Also, the call in [13] was inactive.

For the origin of these results see PubChem BioAssay (Tox21).
